Experimental data: PubChem BioAssay (NCATS)
Records with an inconclusive call do not appear. Calls of active or inactive are those of the source. Calls follow the shape of the dose curve; as a rule, active = well fitted curve in the direction sought with a large enough effect; inconclusive = small, poorly fitted or top-dose-only effect, or another doubt; inactive = no such curve, though single readings can be large; an effect the other way counts as inactive or inconclusive. Square brackets hold non-standard residues; d marks the D form. Peptide text beside a SMILES is read from it. Orn = NCCC[CH](N)C(=O)O

Target: Tyrosyl-DNA phosphodiesterase 1 (Homo sapiens) (UniProt Q9NUW8)
Test: Confirmation Assay for Inhibitors of Tyrosyl-DNA Phosphodiesterase (TDP1) (AID 489007); also: potency is read from the fitted curve at half-maximal effect; nearly all actives have a fitted effect of over 40% in size
Settings: recombinant human TDP1 enzymatic activity, dose-response
Outline: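 AlphaScreen read-out: streptavidin donor and anti-FITC acceptor beads (10 ug/ml) bind intact substrate, so Tdp1 removal of tyrosine-FITC lowers signal. Enzyme 1 nM, substrate 15 nM, 5 min reaction at room temperature after 15 min compound preincubation.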

Sequence of Tyrosyl-DNA phosphodiesterase 1 (Homo sapiens) (Q9NUW8 whole entry, looked up): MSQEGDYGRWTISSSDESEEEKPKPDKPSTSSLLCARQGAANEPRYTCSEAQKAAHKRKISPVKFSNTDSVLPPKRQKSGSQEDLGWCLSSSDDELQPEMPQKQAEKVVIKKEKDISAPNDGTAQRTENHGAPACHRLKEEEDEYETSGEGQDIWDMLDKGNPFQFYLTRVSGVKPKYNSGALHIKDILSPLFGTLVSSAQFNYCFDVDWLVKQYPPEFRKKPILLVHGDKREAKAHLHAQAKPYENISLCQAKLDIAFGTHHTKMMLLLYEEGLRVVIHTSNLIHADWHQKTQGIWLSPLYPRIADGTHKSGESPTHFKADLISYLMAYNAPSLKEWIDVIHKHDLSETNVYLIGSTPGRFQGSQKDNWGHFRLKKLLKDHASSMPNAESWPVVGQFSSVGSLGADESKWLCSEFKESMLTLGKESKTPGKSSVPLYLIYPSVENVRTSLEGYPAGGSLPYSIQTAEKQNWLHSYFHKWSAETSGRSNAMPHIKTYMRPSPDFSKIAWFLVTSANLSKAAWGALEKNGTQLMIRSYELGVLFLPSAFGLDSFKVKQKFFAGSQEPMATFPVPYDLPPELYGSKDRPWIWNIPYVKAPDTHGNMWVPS

Structure (SMILES)	Potency
[O]=[Sb]([OH])([OH])[c]1ccccc1	6.31 µM (active)
Nc1nc(/C(=C/CC(=O)O)C(=O)NC2C(=O)N3C(C(=O)O)=CCSC23)cs1 (configuration not stated)	12.6 µM (active)
CC(=O)Nc1ccc(N=Cc2c(O)n(Cc3ccco3)c(=O)[nH]c2=O)cc1	22.4 µM (active)
CC(C)(O/N=C(\C(=O)N[C@@H]1C(=O)N2C(C(=O)[O-])=C(C[n+]3ccccc3)CS[C@@H]12)c1csc(N)n1)C(=O)O	15.8 µM (active)
CN(C)c1ccc(/C=C2/C(=O)NC(=O)N(Cc3ccco3)C2=O)cc1	100 µM (active)
CCOC(=O)C1CCN(/C=C2/C(=O)NC(=O)N(Cc3ccco3)C2=O)CC1	44.7 µM (active)
CCc1nnc(NC(=O)CSc2ccc(-c3ccco3)nn2)s1	15.8 µM (active)
CCOc1ccc2nc(N=Nc3c(O)[nH]c(=O)[nH]c3=O)sc2c1	100 µM (active)
O=C1NC(=O)N(c2ccc3c(c2)OCO3)C(=O)/C1=C\c1ccc(-c2ccccc2C(=O)O)o1	3.16 µM (active)
O=C1NC(=S)NC(=O)C1=Cc1ccc2c(c1)CCN2CCCCl	2.51 µM (active)
O=c1c2ccccc2nc(/C=C/c2cccnc2)n1Cc1ccccc1	14.1 µM (active)
CCOC(=O)CCCc1cc[c]([Sb](=[O])([OH])[OH])cc1	0.794 µM (active)
C[C@H](CCC(=O)O)[C@H]1CC[C@@H]2[C@H]3CC[C@H]4C[C@H](O)CC[C@]4(C)[C@@H]3CC[C@@]21C	100 µM (active)
Oc1cc(O)c2c(c1)OC(c1cc(O)c(O)c(O)c1)C(O)C2 (configuration not stated)	5.01 µM (active)

Target: ATP-dependent 6-phosphofructokinase (Trypanosoma brucei brucei) (UniProt O15648)
Test: qHTS Assay to Find Inhibitors of T. brucei phosphofructokinase: hit validation (AID 492961);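 also: luminescence reports ADP formed as PFK phosphorylates fructose-6-phosphate with ATP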
Settings: T. brucei PFK, ADP-Glo luminescence; series mostly up to 51.4 µM
Outline: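 Reaction: 0.1 M triethanolamine pH 8.0, 5 mM MgCl2, F6P 0.5 mM, ATP 0.1 mM, PFK 1.25 nM, 45 min RT. Read-out: ADP-Glo luminescence. Analysis: concentration-response fits, classed by r2 and efficacy.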

Sequence of ATP-dependent 6-phosphofructokinase (Trypanosoma brucei brucei) (O15648 whole entry, looked up): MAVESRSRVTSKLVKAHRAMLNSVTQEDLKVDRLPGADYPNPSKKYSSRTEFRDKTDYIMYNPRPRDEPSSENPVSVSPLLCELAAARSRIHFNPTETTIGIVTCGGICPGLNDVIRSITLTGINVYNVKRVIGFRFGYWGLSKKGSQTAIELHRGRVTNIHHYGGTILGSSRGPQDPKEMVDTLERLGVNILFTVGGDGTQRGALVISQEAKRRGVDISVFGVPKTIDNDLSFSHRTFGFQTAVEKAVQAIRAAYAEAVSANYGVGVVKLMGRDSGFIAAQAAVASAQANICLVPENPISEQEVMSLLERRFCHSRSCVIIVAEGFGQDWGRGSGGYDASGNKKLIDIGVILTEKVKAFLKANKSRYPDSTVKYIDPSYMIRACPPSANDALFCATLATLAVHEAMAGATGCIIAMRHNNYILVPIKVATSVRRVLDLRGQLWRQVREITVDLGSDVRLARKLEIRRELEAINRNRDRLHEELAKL

Structure (SMILES)	outcome
CCC(C)C1NC(=O)C(Cc2ccc(O)cc2)NC(=O)C(N)CSSCC(C(=O)N2CCCC2C(=O)NC(CC(C)C)C(=O)NCC(N)=O)NC(=O)C(CC(N)=O)NC(=O)C(CCC(N)=O)NC1=O (configuration not stated)	inactive
CC(C)C(NC(=O)C(CC(=O)O)NC(=O)C(CCCCN)NC(=O)C(N)CCCN=C(N)N)C(=O)NC(Cc1ccc(O)cc1)C(=O)O (configuration not stated) (H-RKDVY-OH; configuration not given here)	inactive
CC(C)CC1NC(=O)C(CCCN)NC(=O)C(C(C)C)NC(=O)C2CCCN2C(=O)C(Cc2ccccc2)NC(=O)C(CC(C)C)NC(=O)C(CCCN)NC(=O)C(C(C)C)NC(=O)C2CCCN2C(=O)C(Cc2ccccc2)NC1=O (configuration not stated) (cyclo(FPV[Orn]LFPV[Orn]L); configuration not given here)	inactive
